The nature of experiment [1]: qHTS assay to identify small molecule agonists of the hypoxia (HIF-1) signaling pathway (AID 1224846; active = well fitted activation curve with a large enough effect in the signal ratio in the repeat runs, not every such curve was filed as active; the % refers to the signal ratio). In outline:
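Hypoxia-pathway activation was scored as increased beta-lactamase from an HRE-controlled reporter in ME-180 cells; plated at 2,000 cells per well with 0.5% dialyzed FBS, they were exposed 17 hrs to compounds and then given CCF4-AM.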
On the technique in general: qHTS replaces the single test concentration by a dilution series.

The nature of experiment [2]: qHTS assay to identify small molecule agonists of H2AX - cell viability counter screen (AID 1224847; calls by dose curve; note: nearly all actives have a fitted effect of over 30% in size; note: potency is the fitted concentration of half-maximal effect). In outline:
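Wild-type CHO-K1 cells (10% FBS medium) were plated overnight at 37C, exposed to compounds at 15 concentrations for 3 hr at 37C (0.76% DMSO final), and viability was read as CellTiter-Glo luminescence after 30 min at room temperature.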

Experiment [3] can be described thus: qHTS RealTime-Glo MT Cell Viability Assay in HepG2 cells - 24 hour (AID 1224867). Note: nearly all actives have a fitted effect of over 50% in size. In outline:
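HepG2 suspension premixed with RealTime-Glo reagents is plated at 600 cells per well and left 5 h at 37 C/5% CO2. Compounds in DMSO then go in, and bioluminescence reflecting viable cell number is recorded over 40 h.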

A short description of experiment [4]: A CellTox Green Cytotoxicity Assay to monitor cytotoxicity in HEK293 cells - 0 hour (AID 1224869). Note: nearly all actives have a fitted effect of over 50% in size. In outline: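 Seeding of HEK293 cells together with cytotoxicity dye preceded a 5 h incubation at 37 C/5% CO2. Test compounds in DMSO were then added and fluorescence monitored across 40 h.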
A short description of experiment [5]: qHTS RealTime-Glo MT Cell Viability Assay in HepG2 cells - 40 hour (AID 1224870). Note: nearly all actives have a fitted effect of over 50% in size. In outline:
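HepG2 cells (600/well) mixed with RealTime-Glo MT reagent, settled 5 h at 37 C/5% CO2 before compound addition. Nonlytic NanoLuc luminescence from viable-cell prosubstrate reduction read repeatedly during 40 h treatment at 37 C.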

The nature of experiment [6]: qHTS assay to identify small molecule agonists of the hypoxia (HIF-1) signaling pathway - cell viability counter screen (AID 1224844; calls by dose curve; note: nearly all actives have a fitted effect of over 50% in size). In outline:
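Multiplexed with the HRE beta-lactamase assay, this viability read used CellTiter-Glo luminescence (30 min, RT) on HRE-bla ME-180 cells treated 17 hrs with compounds in 0.5% dialyzed FBS medium.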

Experiment [7] is described as follows: qHTS assay to identify small molecule antagonists of the estrogen related receptor (ERR) signaling pathway from Tox21 library (AID 1224848). Note: nearly all actives have a fitted effect of over 50% in size. Note: potency is the fitted concentration of half-maximal effect. In outline:
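ERR reporter cell line (from NTP) seeded 2,000 cells/well, rested 6 h at 37 C/5% CO2, then pin-dosed with compounds in DMSO. After 18 h at 37 C, ONE-Glo added; luminescence read after 30 min at room temperature.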

A short description of experiment [8]: qHTS assay to identify small molecule agonists of the estrogen related receptor (ERR) signaling pathway from Tox21 library (AID 1224849; calls by dose curve; note: nearly all actives have a fitted effect of over 15% in size). To be noted: ERR reporter cell line, ONE-Glo luciferase, 18 h; at 92.4 µM (top of the series) unless noted. In outline:
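Six hours post-seeding at 37 C/5% CO2, ERR cells receive DMSO-solubilised compounds; after 18 h at 37 C, ONE-Glo reagent is applied and luminescence recorded.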

Experiment [9] in a line: qHTS RealTime-Glo MT Cell Viability Assay in HEK293 cells - 32 hour (AID 1224868). Note: nearly all actives have a fitted effect of over 50% in size. Note: potency is the fitted concentration of half-maximal effect. In outline:
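Reads taken at 0, 8, 16, 24, 32 and 40 h from the same wells. HEK293 cells (600/well) carried RealTime-Glo reagents from seeding, with compound added after a 5 h settle at 37 C.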

Experiment [10] can be described thus: qHTS assay to identify small molecule agonists of H2AX (AID 1224845; active = well fitted activation curve with a large enough effect in the signal ratio in the repeat runs, not every such curve was filed as active; the % refers to the signal ratio). A digest of the protocol: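 Wild-type CHO-K1 cells, plated overnight, exposed 3hr at 37C to 15 concentrations (0.76% DMSO final). Lysed, then HTRF anti-pH2AX (S139) cryptate and anti-H2AX-d2 antibodies, 24 hr room temperature; 665/620 nm emission read.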

Each structure is given as a SMILES string. A number with no mark means an inactive call. Results filed as inconclusive are left out. Activity calls are given as the source filed them. Unless noted, calls come from the whole dose curve; as a rule, active = well fitted curve in the direction sought with a large enough effect in the repeat runs; inconclusive = weak or mixed curves; inactive = no such curve, though single readings can be large; an effect the other way counts as inactive or inconclusive.
% is set by controls: 0 for no effect and ±100 for the full control effect.

`CCOC(=O)C1=C[C@]2(CC)CCCN3CCc4c(n1c1ccccc41)[C@@H]32`: the Potency result in [1], in [2], in [3], in [4] and in [5] was “inactive” in each case.
As to `O=C(O)c1ccc(-n2nc(-c3ccccc3O)nc2-c2ccccc2O)cc1`, the Potency entry in [6], in [3], in [4] and in [5] was “inactive” each time. In addition, the Potency in [7] is 21.1 µM (active). For the same compound, the activity change, positive = activation in [8] was -48.9% [at 42.5 µM].
With `Cc1cc(N)c2cc(NC(=O)Nc3ccc4nc(C)cc(N)c4c3)ccc2n1`, the Potency result in [3], in [9], in experiment [4] and in experiment [5] was “inactive” in each case.
Consider `COc1cc2c(cc1OC)C(C(C(=O)N(CCc1ccc(OC)c(OC)c1OC)CCc1ccc(OC)c(OC)c1OC)c1ccccc1)=NCC2` (centres undefined), for which the Potency entry in experiment [10], in experiment [1], in [2] and in experiment [4] was “inactive” throughout. Also, the Potency in experiment [7] was 26.6 µM (active); in experiment [9], 3.38 µM (active). In addition, the activity change, positive = activation in experiment [8] was -49.6% [at 42.5 µM].
Regarding `CCN(CC)c1ccc(C(=C2C=CC(=[N+](CC)CC)C=C2)c2cc(S(=O)(=O)O)ccc2S(=O)(=O)[O-])cc1`, the Potency result in experiment [1], in experiment [3], in [9], in experiment [4] and in [5] was “inactive” in each case. For the same compound, the Potency in [2] was 22 µM (active); in experiment [7], 11.9 µM (active). Further, the activity change, positive = activation in [8] was -45.9% [at 42.5 µM].
Turning to `CN(C)CCCN1c2ccccc2Sc2ccccc21`, the Potency result in experiment [2], in experiment [7], in experiment [3], in experiment [9], in experiment [4] and in experiment [5] was “inactive” each time. In addition, the activity change, positive = activation in experiment [8] was 7.95% [at 42.5 µM].
Consider `CO[C@@H]1[C@H](OC(=O)/C=C/C=C/C=C/C=C/C(=O)O)CC[C@]2(CO2)[C@H]1[C@@]1(C)O[C@@H]1CC=C(C)C`, for which the Potency entry in experiment [2], in experiment [3], in experiment [4] and in experiment [5] was “inactive” throughout. In experiment [8], the activity change, positive = activation is -16%.
Regarding `CN1CCC(=C2c3ccccc3Sc3ccccc32)CC1`, the Potency result in experiment [10], in [3], in experiment [4] and in [5] was “inactive” throughout. Also, the activity change, positive = activation in [8] is 1.79% [at 42.5 µM].
`COc1ccc(C(=O)Nc2nc3ccccc3c(NCc3ccccc3)c2C#N)cc1`: the Potency entry in [1], in experiment [2], in [7], in [9], in [4] and in experiment [5] was “inactive” in each case. In addition, the activity change, positive = activation in experiment [8] was -5.4%.
Turning to `CC(C)Nc1ccc(NC(C)C)c2c1C(=O)c1ccccc1C2=O`, the Potency entry in experiment [1], in [3], in experiment [9], in experiment [4] and in experiment [5] was “inactive” throughout. Also, in experiment [2], the Potency is 26.3 µM (active).
In the case of `CCCCCCCCCCCCCCCCOS(=O)(=O)O`, the Potency entry in experiment [10], in [1], in [3], in experiment [9], in experiment [4] and in experiment [5] was “inactive” each time. For the same compound, the activity change, positive = activation in [8] was -16% [at 42.5 µM].
With `C=CC(=O)OCCOc1ccccc1`, the Potency result in experiment [2], in [3], in experiment [9], in [4] and in [5] was “inactive” in each case. In addition, the activity change, positive = activation in [8] was 46.4% (active).
For `CCCOC(C(=O)OC1CCN(C)CC1)(c1ccccc1)c1ccccc1`, the Potency result in experiment [1], in experiment [2], in experiment [3], in experiment [4] and in experiment [5] was “inactive” in each case. The activity change, positive = activation in [8] is -25.8% [at 42.5 µM].

Source of the values: PubChem BioAssay (Tox21).
